Compound activity from PubChem.
Compounds with a hit are over-represented: about 9.4% of the library has one in this group of screens.
ELG1 repair inh: qHTS screen for small molecules that inhibit ELG1-dependent DNA repair in human embryonic kidney (HEK293T) cells expressing luciferase-tagged ELG1 | HEK293T ELG1-luciferase reporter, luminescence, 16 h; DNA damage induced by 5-fluorouridine | Potency, µM (top dose mostly 46.1 µM), without a hit: at the highest dose activity change, negative = inhibition, actives largely listed as inhibitors | 330,000 compounds, 2.3% hits; note: % is set by controls: 0 for no effect and ±100 for the full control effect; nearly all actives have a fitted effect of over 55% in size
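Overnight (16 hr) co-exposure of 2,000 cells/well to 5-fluorouridine and compound at 37 °C preceded detection. Luciferase was quantified via ONE-Glo luminescence; loss of signal denotes inhibition.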
NPC1 prom act: qHTS Assay for NPC1 Promoter Activators | Huh7 NPC1 promoter luciferase reporter, 24 h | Potency, µM (highest dose often 9.22 µM), for the others: top-dose activation, hits mostly activators | 320,000 compounds, 2.4% hits; note: % of control where 0% means no effect; nearly all actives have a fitted effect of over 60% in size
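Huh7 reporter cells (NPC1 promoter driving luciferase) are dosed with compound for 24 h at 37 °C, 5% CO2; luciferase detection reagent is then added and luminescence measured after 10 min at ambient temperature.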
FLuc counter: qHTS profiling assay for firefly luciferase inhibitor/activator using purifed enzyme and Km concentrations of substrates (counterscreen for miR-21 project); Luciferin 4-monooxygenase (Photinus pyralis), P08659; purified FLuc, Km substrates, luminescence inhibition; Potency, µM (series often up to 57.5 µM), inactives show at the top dose activity change, negative = inhibition, actives largely listed as inhibitors; 360,000 compounds, 6.9% hits;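 note: plate controls were vehicle for no effect and reference inhibitor for full effect; nearly all actives have a fitted effect of over 55% in size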
Target sequence (P08659 whole entry, looked up): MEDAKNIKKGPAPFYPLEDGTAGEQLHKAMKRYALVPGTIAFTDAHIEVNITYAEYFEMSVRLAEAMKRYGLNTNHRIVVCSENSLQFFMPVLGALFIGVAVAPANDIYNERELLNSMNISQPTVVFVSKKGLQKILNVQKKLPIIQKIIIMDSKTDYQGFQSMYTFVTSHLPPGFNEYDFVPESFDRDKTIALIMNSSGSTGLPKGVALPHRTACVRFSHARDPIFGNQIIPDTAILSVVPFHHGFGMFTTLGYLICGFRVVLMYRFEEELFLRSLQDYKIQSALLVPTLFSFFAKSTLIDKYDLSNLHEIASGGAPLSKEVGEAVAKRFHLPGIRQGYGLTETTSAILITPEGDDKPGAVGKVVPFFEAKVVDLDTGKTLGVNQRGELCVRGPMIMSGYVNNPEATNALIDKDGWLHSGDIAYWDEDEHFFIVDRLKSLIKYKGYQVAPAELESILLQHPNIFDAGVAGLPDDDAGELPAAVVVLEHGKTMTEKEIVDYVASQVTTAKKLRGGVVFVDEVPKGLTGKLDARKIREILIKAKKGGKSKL
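Purified P. pyralis luciferase (10nM final) with 10uM D-luciferin and 10uM ATP (Km levels) in 50mM Tris acetate pH 7.5, 10mM Mg acetate, 0.01% Tween-20, 0.05% BSA; qHTS 6-point titration, ~60 µM downward; luminescence read.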
ELG1 genotox: qHTS screen for small molecules that induce genotoxicity in human embryonic kidney (HEK293T) cells expressing luciferase-tagged ELG1 | HEK293T ELG1-luciferase reporter, luminescence, 16 h | Potency, µM (doses to about 46 µM), for the others: at the highest dose activity change, positive = activation, hits mostly activators | 330,000 compounds, 1.3% hits; note: % of control where 0% means no effect; nearly all actives have a fitted effect of over 60% in size
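16 hr compound incubation (37 °C, 5% CO2) of HEK293T cells carrying luciferase-tagged ELG1; luciferase then measured by ONE-Glo luminescence after 30 min at RT.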
SMN2 splice up: qHTS Assay for Enhancers of SMN2 Splice Variant Expression; HEK293 SMN2-luciferase splicing reporter, luminescence, 30-36 h; Potency, µM (doses to about 46.1 µM), for the others: top-dose activity change, positive = activation, usual class: activators; 210,000 compounds, 2.8% hits; note: % of control where 0% means no effect; nearly all actives have a fitted effect of over 55% in size
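qHTS luciferase splicing reporter: luminescence rises when SMN2 exon 7 is included in transfected HEK293 cells. Compound exposure lasted 30-36 h at 37C, with 4.5 mM final sodium butyrate as control, followed by a ONE-Glo read.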
Rab9 promoter act: qHTS Assay for Rab9 Promoter Activators; Huh7 Rab9 promoter-luciferase reporter, luminescence, 24 h; Potency, µM (highest dose often 9.22 µM), inactives show top-dose activation, negative = inhibition, actives largely listed as activators; AID 485297, 2010; 320,000 compounds, 2.8% hits; note: % of control where 0% means no effect; nearly all actives have a fitted effect of over 60% in size
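Measured in stably transfected Huh7 cells bearing a Rab9 promoter–luciferase construct: 24 h compound treatment at 37 °C, followed by luminescence detection.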
* hit, by the source's call; ? = inconclusive; . = no result given; ! = not active in a repeat; [ ] = remark or other dose. Calls come from the whole dose curve; as a rule, active = well fitted curve in the direction sought with a large enough effect; inconclusive = small, poorly fitted or top-dose-only effect, or another doubt; inactive = no such curve, though single readings can be large; an effect the other way counts as inactive or inconclusive. Potency is the fitted concentration of half-maximal effect.

SMILES	ELG1 repair inh	NPC1 prom act	FLuc counter	ELG1 genotox	SMN2 splice up	Rab9 promoter act
O=C(CCC(=O)N1CC2CCCN2c2ccccc21)NCc1ccc(Cl)cc1 (configuration not stated)	.	.	-9%	.	.	.
CSc1ncc(Cl)c(C(=O)Nc2ccc(S(=O)(=O)Nc3nccc(C)n3)cc2)n1	?	1.8µM*	11µM*!	6.5µM*	14%	1.4µM*
Cn1c(=O)oc2cc(S(=O)(=O)NCCC(=O)Nc3ccc(F)cc3F)ccc21	.	.	-3%	.	-3%	.
COc1ccccc1C(=O)NN1C(=O)/C(=C/c2cccn2C)SC1=S	0%	7%	?	0%	.	0%
O=C(Cn1cnc2ccccc2c1=O)Nc1ccc2c(c1)OCCO2	?	2.2µM*	9.5µM*	?	13µM*	1.8µM*
COc1cccc(/C=C/C(=O)Oc2ccc(C(=O)c3ccc(F)cc3)cc2)c1	15%	-2%	-10%	2%	10%	-4%
CCN1C(=S)SC(=O)C1=C1C=C(C)N(CCOC)C(C)=C1	?	0.4µM*	2.4µM*	1.6µM*	?	0.79µM*
COc1cc(OC)c(NC(=O)c2nn(-c3ccc(C)cc3)c(=O)c3c2c2ccccc2n3C)cc1Cl	.	.	7%	.	-7%	.
COc1cccc(/C=N/Nc2ncnc(N)c2[N+](=O)[O-])c1OC	?	1.8µM*	4.8µM*	?	3.2µM*	0.56µM*
O=C1/C(=C/Nc2ccc3c(c2)OCO3)CCc2ccccc21	?	0.89µM*	0.12µM*	?	-76%	0.28µM*
COc1ccc(/C=C/C(=O)c2nc3ccccc3n2CC(=O)c2ccc(OC)cc2)cc1	-9%	-3%	9.5µM*	-7%	10%	-5%
CSc1cccc(NC(=O)N2CCc3ccc(NC(=O)c4ccccn4)cc3C2)c1	?	2.5µM*	8.5µM*	-7%	.	4µM*
COc1ccc(CC(=O)Nc2ccc(-c3cn4ccccc4n3)cc2)cc1OC	7%	21%	17µM*	?	-17%	18%
O=C(/C=C/c1ccc(N2CCC(c3ccccc3)=N2)cc1)c1ccccc1	?	20%	15µM*	-2%	-10%	20%
COc1cccc(-c2csc(N3CCN(C(=O)Nc4ccc(Cl)cc4)CC3)n2)c1	?	-1%	?	-12%	.	0%
Cc1cccc(N=C2Sc3nc4c(C)c(C)ccc4cc3CN2CCN2CCOCC2)c1	9.2µM*	-1%	1%	-5%	-2%	-5%
CCCOc1ccc(CNC(=O)C2CCN(C(=O)N3CCOc4ccccc43)CC2)cc1	?	-1%	-2%	-3%	.	-1%
CCC(Sc1nc2nccnc2c(=O)n1Cc1ccc(OC)cc1)C(=O)NC1CCCCC1 (configuration not stated)	.	.	3%	.	.	.
CCOC(=O)Nc1ccc(C(=O)/C=C/c2ccccc2)cc1	?	17%	17µM*	7%	.	-49%
CC(Oc1ccc(Cl)cc1Cl)C(=O)Nc1ccncc1 (configuration not stated)	5.8µM*	-2%	-2%	-12%	.	-4%
CCOc1ccc(NC(=O)Nc2ccon2)cc1	?	25%	24µM*	?	.	?
COc1ccc(NC(=O)c2ccccn2)cc1	?	0.5µM*	2.7µM*	?	1.6µM*	?
CCCC(=O)Nc1nc(-c2ccc(OC)cc2)cs1	?	24%	?	?	?	?
Cc1cc2oc(=O)c(CC(=O)NCCCN(C)C)c(C)c2c2occ(C(C)(C)C)c12	?	22%	?	1%	.	-4%
Cc1ccc(NC(=O)c2ccccc2)cc1	?	2µM*	6µM*	?	14µM*	2.2µM*
SMILES	ELG1 repair inh	NPC1 prom act	FLuc counter	ELG1 genotox	SMN2 splice up	Rab9 promoter act
CN(C)/C=C/C(=O)c1ccc(Cl)s1	?	6%	-13%	?	2%	13%
CC(/C=C/c1ccco1)=N\NC(=O)c1cc(Cl)ccc1O	-15%	8%	?	-2%	-23%	?
O=C(O)/C(=N/NC(=O)c1ccc(Cl)cc1)c1ccccc1	18%	-5%	17µM*	7%	.	2%
Cn1cnc(S(=O)(=O)N2CCC(C(=O)N3CCN(c4ccc(Cl)cc4)CC3)CC2)c1	.	.	-4%	.	.	.
Cc1ccc(CN2CCN(/N=C/c3ccc(O)c(O)c3)CC2)cc1	-5%	-13%	-10%	17%	.	-1%
O=S(=O)(Nc1cccc2ccccc12)c1ccccc1	?	5%	-6%	2%	.	8%
O=C(Cc1ccccc1)N/N=C/c1ccc2c(c1)OCO2	?	2.5µM*	15µM*	?	16µM*	4µM*
O=C1CC(c2ccccc2)CC(O)=C1C=Nc1cccc(Cl)c1 (configuration not stated)	7%	-6%	7.6µM*	1%	-3%[1.84 µM]	-6%
c1cc(CSc2nnc(-c3ccc4c(c3)OCO4)o2)ccn1	?	2.5µM*	?	12%	6%	2.5µM*
CCOC(=O)c1ccc2nc(NC(=O)c3cccs3)sc2c1	?	0.71µM*	1.2µM*	?	4µM*	0.5µM*
Cc1ccc(C2(c3noc(CN(C)CC4CCCCO4)n3)CCCC2)cc1 (configuration not stated)	-8%	-8%	4%	-3%	-26%	-4%
COc1ccc2nc(C)c(C(=O)OCCN(C)C)cc2c1	7%	6%	-5%	-1%	.	-1%
Cc1ccc2nc(-c3ccc(Br)o3)oc(=O)c2c1	12%	-2%	2.4µM*	11%	27%	-2%
COc1ccc(NC(=O)c2c(NCc3cccc(OC)c3)sc3c2CCCC3)cc1	.	.	-20%	.	.	.
Cn1c(CNc2ccc(O)cc2)nc2ccccc21	?	?	13µM*	?	.	?
CC(C)OC(=O)CSc1nc(N)c(C#N)cc1C#N	?	29%	0%	?	16%	?
CCOC(=O)N1CC=C2C(C#N)=C(N)C(C#N)(C#N)[C@H](c3ccccc3OCC)[C@H]2C1	11%	-6%	0%	?	.	0%
CC(C)NC[C@H]1CCc2cc(CO)c([N+](=O)[O-])cc2N1	.	.	.	.	-12%[20.6 µM]	.
CC(=O)O[C@H]1CC[C@@]2(C)C(=CC[C@@H]3[C@@H]4CC[C@H](c5cc(C(F)(F)F)n(C(C)=O)n5)[C@]4(C)CC[C@@H]32)C1	.	.	.	.	-16%[9.22 µM]	.
COc1ccc(OC)c2c1C(=O)C(Cl)=C(Cl)C2=O	21µM*	-12%	?	-14%	.	-51%
